Screening results as filed in PubChem.
M4 antag: antagonists of human muscarinic M4 receptor (CHRM4) | P08173 | CHO-hM4 cells, ACh EC80, Fluo-8 calcium fluorescence | inhibition, % at 3 µM | 360,000 tested, 0.73% active | AID 624125;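 active = inhibition above its plate's cutoff, the mean inhibition of sample wells plus 3 SD, cut at about 27% in these data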;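 also: 0% = acetylcholine EC80 with DMSO and 100% = DMSO without agonist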
Target sequence (P08173 whole entry, looked up): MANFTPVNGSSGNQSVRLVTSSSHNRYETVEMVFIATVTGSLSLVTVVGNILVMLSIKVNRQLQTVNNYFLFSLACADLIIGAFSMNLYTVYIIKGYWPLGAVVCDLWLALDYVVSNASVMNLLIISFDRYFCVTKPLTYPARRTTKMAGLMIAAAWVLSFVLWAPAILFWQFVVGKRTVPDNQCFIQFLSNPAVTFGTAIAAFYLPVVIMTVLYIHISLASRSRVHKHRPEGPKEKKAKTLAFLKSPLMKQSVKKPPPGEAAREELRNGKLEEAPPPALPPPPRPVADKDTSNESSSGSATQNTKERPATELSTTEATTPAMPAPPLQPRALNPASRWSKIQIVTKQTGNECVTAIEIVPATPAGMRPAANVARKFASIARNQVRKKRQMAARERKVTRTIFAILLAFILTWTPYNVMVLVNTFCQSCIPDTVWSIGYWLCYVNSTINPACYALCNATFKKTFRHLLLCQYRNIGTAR
CHO-K1 Ca antag: counter-screen for M1 antagonists: effect in parental CHO-K1 cells; inhibition, % at 3 µM; ATP-induced calcium, Fluo-8 fluorescence; 360,000 tested, 0.6% active;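 active = inhibition above a per-plate cutoff, the plate's mean sample inhibition plus 3 SD, cut at about 24% in these data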;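 also: 0% = DMSO plus EC80 ATP and 100% = DMSO alone without ATP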
CHO-K1 Ca PAM: counter-screen for M1 PAMs: effect in parental CHO-K1 cells; 360,000 tested, 0.02% active; activation, % at 3 µM; AID 602247; ATP EC20, Fluo-8 calcium fluorescence; 0% at ATP EC20, 100% at ATP max;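 active = activation above the run cutoff, the mean activation of all test compounds plus 3 SD, cut at about 40% in these data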;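 also: peak over basal fluorescence ratio in a 140 s read after ATP addition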
CHO-K1 Ca ag: M1 agonist counterscreen hit in parental CHO-K1 cells; activation, % at 3 µM; AID 602248; Fluo-8 calcium fluorescence; scaled to maximal ATP response, vehicle zero; 360,000 tested, 0.48% active; in the data active = activation above about 15%;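 also: untransfected CHO-K1 host cells lacking M1 receptor as counterscreen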
M4 PAM: CHRM4 positive allosteric modulation; CHO-K1 hM4/Gqi5, Fluo-8 calcium fluorescence, ACh EC20; 0% = ACh EC20, 100% = maximal ACh; activation, % at 3 µM; 360,000 tested, 0.4% active;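 active = activation above its plate's cutoff, the mean activation of sample wells plus 3 SD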
M4 ag: agonists of human muscarinic M4 receptor (CHRM4) | P08173 | 360,000 tested, 0.14% active | CHO-K1 hM4/Gqi5, Fluo-8 calcium fluorescence; vehicle 0%, full acetylcholine response 100% | activation, % at 3 µM | AID 624127;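 active = activation above the run mean over all test wells plus 3 SD, cut at about 32% in these data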;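 also: peak over basal fluorescence ratio per well then scaled between controls; 0% = DMSO wells and 100% = acetylcholine at EC100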
The depositor's hits bear a star. This is a sample that favours compounds with a hit; in the whole collection about 2% have one here.

SMILES | M4 antag | CHO-K1 Ca antag | CHO-K1 Ca PAM | CHO-K1 Ca ag | M4 PAM | M4 ag
O=C(NCc1ccccc1Cl)c1ccc2nc([C@H]3C[C@H](O)[C@@H](CO)O3)[nH]c2c1 | -16.4 | -2.0 | -1.6 | 0.7 | 9.9 | 0.6
Cc1ccc(O)c(NC(=S)NC(=O)Cc2ccc(Cl)cc2)c1 | 99.9* | 90.2* | -20.5 | 57.6* | -18.4 | 140.0*
C[C@@]12C(=O)Nc3cc(Cl)ccc3C(=O)N1[C@H]1c3ccccc3OC[C@@H]1[C@@H]2c1ccccc1 | 33.1* | 2.8 | -14.5 | -0.1 | -17.4 | 2.8
CCn1c(NCc2ccccn2)nc2ccccc21 | 6.0 | 24.0* | -8.3 | -0.3 | -5.8 | 0.3
Cc1snc(SCc2ccc(F)cc2)c1C#N | -10.8 | -6.2 | 24.5 | 2.8 | 18.3* | -1.1
COc1ccc(-c2c[n+](CC(=O)OC3CC(C)CCC3C(C)C)c3n2CCC3)cc1 (centres undefined) | 33.5* | 1.5 | 7.5 | 0.9 | -24.0 | 1.5
COc1ccc(N2CCOCC2)c(NC(=O)c2ccco2)c1 | 2.3 | 7.7 | -9.0 | -0.2 | -1.8 | 1.4
Cc1ccc(C)c(NC(=S)N(C)CCc2ccccn2)c1 | -5.0 | -7.8 | 22.7 | 0.2 | 17.9* | 1.3
Cc1ccccc1-n1c(=O)cc(N2CCc3ccccc3C2)[nH]c1=O | 6.7 | 5.0 | 12.5 | 17.9* | -0.7 | -0.2
COC(=O)CSc1nc2ccc(NC(=O)CSc3nnnn3Cc3ccccc3)cc2s1 | 26.8* | 14.5 | 9.1 | 2.8 | -8.3 | 8.8
CCC(c1nnnn1Cc1cccs1)N1CCN(c2nc3ccccc3s2)CC1 (centres undefined) | -12.6 | 47.6* | 6.8 | 4.5 | -18.4 | 12.2
Cc1ccc(S(=O)(=O)N(CC(=O)N/N=C/c2cccc(Cl)c2)c2cccc3cccnc23)cc1 | 12.9 | 24.0* | -9.7 | 0.2 | -6.4 | 0.1
COC(=O)c1ccc2c(c1)sc(=NC(=O)CCS(=O)(=O)c1ccccc1)n2C | -5.6 | -10.6 | 25.8 | 2.1 | 18.0* | 8.0
CSc1ccc(Cl)c(C(=O)NCCCn2ccnc2)c1 | 3.6 | -10.3 | 9.4 | 2.1 | 2.8 | 2.0
CCCNC(=O)c1cc(C2CCCCN2C(=O)c2cc(OC)c(C)c(OC)c2)on1 (centres undefined) | -2.8 | 24.6* | -10.2 | 3.5 | -5.8 | 10.0
CC(C)(C)C(=O)Nc1nc2c(c(=O)[nH]1)CCCC2 | -2.0 | -1.7 | 19.9 | 0.4 | 20.6* | 2.2
CC(c1ccccc1)C1OCC(C[N+]2(C)CCCCC2)O1 (centres undefined) | 45.4* | -12.7 | 16.6 | -0.4 | -24.2 | -0.1
Cc1ccccc1-c1cc(C(=O)Nc2sc(C(=O)OC(C)C)c(C)c2C#N)c2ccccc2n1 | 5.7 | 35.0* | -4.2 | 5.0 | -10.9 | 8.0
Cc1onc(-c2ccccc2)c1NC(=O)Nc1ccc(OC(F)F)cc1 | 1.9 | 10.3 | -5.6 | 24.7* | -11.7 | 6.7
CCOC(=O)C1=C(COC(=O)COc2ccc(C(=O)CC)cc2)NC(=O)NC1C (centres undefined) | -6.1 | 11.7 | -11.3 | 16.6* | -5.6 | 17.0
Cc1cc(C)nc(/N=C(\N)Nc2ccc(S(=O)(=O)O)cc2)n1 | 9.2 | -4.3 | 3.2 | 1.2 | -1.5 | 0.9
C[C@@H]1CN([C@H](C)CO)C(=O)CCCn2nncc2CO[C@H]1CN(C)S(=O)(=O)c1ccc(Oc2ccccc2)cc1 | 1.6 | -14.5 | 18.1 | 0.4 | -5.0 | 0.5
Nc1c(C(=O)N2CCOCC2)sc2nc3c(cc12)CCCC3 | 4.0 | -10.6 | 1.9 | 0.0 | -2.6 | 1.6
CC(C)C[C@@H](CNCC(=O)[C@H](CC(C)C)NC(=O)c1[nH]cnc1C(=O)N[C@H](CN)CC(C)C)NC(=O)c1nc[nH]c1C(=O)N[C@@H](CC(=O)O)C(=O)O | -7.1 | -19.0 | 18.6 | 0.9 | 5.5 | 0.2
COc1ccccc1CNC(=O)COC(=O)CCC(=O)c1cccs1 | 2.8 | -12.6 | 6.6 | 0.2 | 3.0 | 0.6
SMILES | M4 antag | CHO-K1 Ca antag | CHO-K1 Ca PAM | CHO-K1 Ca ag | M4 PAM | M4 ag
Cc1ccc(NC2=NC(c3ccc(F)cc3)n3c(nc(C)cc3=O)N2)cc1 (centres undefined) | -4.0 | 2.4 | -22.4 | 0.4 | -1.6 | 0.1
CC(C)NC(=O)N(C)C[C@@H]1Oc2cc(Br)ccc2S(=O)(=O)N([C@@H](C)CO)C[C@H]1C | -2.1 | -6.4 | 6.9 | 0.0 | 2.0 | 1.9
O=S(=O)(c1cccs1)N1CCC(CO)(Cc2cccc(F)c2)CC1 | 0.6 | -12.5 | 20.1 | 3.8 | -8.2 | 3.1
CC(=O)Nc1ccc(NC(=O)Cn2c(=O)n(-c3ccc(C)cc3)c(=O)c3oc4ccccc4c32)cc1 | -0.6 | -3.5 | 7.0 | 0.0 | -0.5 | -1.0
CCCSc1nnc(CSc2nc(C)cc(C)n2)n1C | -1.1 | -9.7 | 1.8 | 0.7 | 1.0 | 0.3
O=C(NC(c1ccc(-c2ccccc2)cc1)c1cnccn1)C1CCN(Cc2cccs2)CC1 (centres undefined) | 0.2 | 23.8* | -4.9 | 1.8 | -8.8 | 6.9
O=C(Nc1ccncc1)c1ccc2c(c1)C(=O)N(C1CCCCC1)C2=O | 41.7* | 16.6 | 11.8 | 9.0 | -12.9 | 19.0
C=CCn1c(SCC(=O)N2CCOCC2)nc2ccccc2c1=O | -13.3 | -12.4 | 22.7 | -0.6 | -3.6 | -0.5
CN(C)C(=O)/C(=C/c1ccc(-c2cccc([N+](=O)[O-])c2)o1)NC(=O)c1ccccc1 | -0.7 | 3.5 | -4.1 | 21.7* | -0.1 | 6.2
N#Cc1cccc(S(=O)(=O)Nc2c(NC3CCCCC3)c3ccccc3oc2=O)c1 | 1.7 | -10.7 | 16.2 | 10.8 | -6.9 | 6.0
O=C(CN1C(=O)COc2ccc(S(=O)(=O)N3CCOCC3)cc21)NCc1ccccn1 | -12.8 | -15.7 | 22.6 | 0.3 | 3.4 | 0.7
S=C(Nc1ccccc1)Nc1ccc(OCc2ccccc2)cc1 | 9.8 | 26.2* | -7.6 | -0.3 | -1.7 | 1.3
CCOc1ccc(NC(=O)CN2C(=O)NC(C)(c3ccc4c(c3)OCCCO4)C2=O)cc1OCC (centres undefined) | 7.8 | -9.4 | 15.7 | 1.3 | -2.4 | 6.3
N#Cc1c2n(c3c(N)ncnc13)CCCCC2 | -7.0 | -12.1 | 8.3 | 4.4 | -8.5 | 11.2
CCC(C)[C@@H](C(=O)Nc1ccc2c(c1)OCO2)N1Cc2ccccc2C1=O (some centres undefined) | -18.7 | 11.9 | -3.8 | 0.1 | 18.6* | -1.8
CCCc1cc(=O)oc2c(CN3CCCC3)c(O)c(Cl)cc12 | -3.8 | 28.8* | -8.6 | -0.4 | 10.1 | -0.7
C=C(C)CN(CC)C(=O)CN1C(=O)NC(C)(c2ccc3ccccc3c2)C1=O (centres undefined) | 6.5 | -1.1 | 2.5 | 2.5 | -3.7 | 3.2
CC1(C(=O)NNC(=O)c2cccc([N+](=O)[O-])c2)CC1Br (centres undefined) | -15.7 | 10.1 | -10.1 | 0.1 | 15.8* | 0.8
COc1ccc(C2c3ccc4ccccc4c3Oc3ncn(CCN(C)C)c(=N)c32)cc1 (centres undefined) | 7.4 | -8.1 | -8.1 | 4.8 | -4.5 | 3.4
Cc1cn([C@H]2C[C@H](O)[C@@H](/C=C/C(=O)NCCc3ccc4ccccc4c3)O2)c(=O)[nH]c1=O | 0.3 | -22.7 | 24.3 | 1.2 | -2.3 | 0.4
